Experimental data reported in PubChem BioAssay AID1159580 (chemical genetic matrix, 2015).
Several values for one entry are separate records, joined by “and”; a condition that tells them apart may be missing. Equal values may be shown once. Screen size: about 5,500 compounds; about 2,000 (36%) were called active. Another 18% or so got no clear call; they are omitted. Cut-off read from the data, not from the text of the source: active = normalized growth mostly below about 0.91 (no sharp cut-off); inconclusive = no clear call, values can overlap the other calls; inactive = mostly above about 0.92. Some of the results follow.

Assay: chemical genetic growth profiling, strain panel (AID 1159580);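 note: tested at 20 µM; growth read once vehicle control cultures reached saturation at 30 °C; 1 = growth at the plate median or of vehicle wells; lower values mean less growth of the strain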
Conditions: S. cerevisiae deletion strains, growth OD

Measured: normalized growth

CC1=CC2C(C(C)C)CCC(C)(O)C2CC1 (configuration not stated)
inactive: locus YAL013W, strain DEP1, stronger effect = lower value 1 | locus YAL021C, strain ccr4, stronger effect = lower value 0.981 | locus YAL026C, strain drs2, stronger effect = lower value 1.01 | locus YAL030W, strain snc1, stronger effect = lower value 0.989 | locus YBL061C, strain skt5, stronger effect = lower value 0.991 | locus YBR009C, strain hhf1, stronger effect = lower value 0.97 | locus YBR021W, strain FUR4, stronger effect = lower value 0.999 | locus YBR023C, strain chs3, stronger effect = lower value 0.945 | locus YBR171W, strain sec66, stronger effect = lower value 0.974 | locus YBR229C, strain ROT2, stronger effect = lower value 0.949 | locus YBR231C, strain swc5, stronger effect = lower value 1.02 | locus YBR279W, strain paf1, stronger effect = lower value 0.988 | locus YCL011C, strain gbp2, stronger effect = lower value 0.998 | locus YCL016C, strain dcc1, stronger effect = lower value 0.972 | locus YCL029C, strain bik1, stronger effect = lower value 0.953 | locus YCL061C, strain MRC1, stronger effect = lower value 1.01 | locus YCL069W, strain vba3, stronger effect = lower value 0.981 | locus YCR088W, strain abp1, stronger effect = lower value 0.996 | locus YDL005C, strain med2, stronger effect = lower value 0.998 | locus YDL035C, strain GPR1, stronger effect = lower value 0.963 | locus YDL040C, strain nat1, stronger effect = lower value 0.987 | locus YDL074C, strain BRE1, stronger effect = lower value 0.97 | locus YDL101C, strain DUN1, stronger effect = lower value 0.977 | locus YDL134C, strain PPH21, stronger effect = lower value 1.01 | locus YDL185W, strain tfp1, stronger effect = lower value 0.972 | locus YDL192W, strain arf1, stronger effect = lower value 0.934 | locus YDR001C, strain nth1, stronger effect = lower value 0.992 | locus YDR069C, strain doa4, stronger effect = lower value 1.01 | locus YDR101C, strain arx1, stronger effect = lower value 0.969 | locus YDR159W, strain sac3, stronger effect = lower value 0.915 | locus YDR162C, strain NBP2, stronger effect = lower value 0.956 | locus YDR195W, strain ref2 1.03 | locus YDR297W, strain sur2, stronger effect = lower value 0.979 | locus YDR318W, strain mcm21, stronger effect = lower value 0.959 | locus YDR334W, strain swr1, stronger effect = lower value 1.03 | locus YDR335W, strain msn5, stronger effect = lower value 0.977 | locus YDR388W, stronger effect = lower value 0.985 | locus YDR502C, strain sam2, stronger effect = lower value 1.02 | locus YEL003W, strain gim4, stronger effect = lower value 1 | locus YEL037C, strain rad23, stronger effect = lower value 0.997 | locus YEL061C, strain CIN8 (second series), stronger effect = lower value 1 | locus YEL061C, strain CIN8, stronger effect = lower value 0.974 | locus YER015W, strain faa2, stronger effect = lower value 0.991 | locus YER016W, strain bim1, stronger effect = lower value 0.998 | locus YER110C, stronger effect = lower value 0.966 | locus YER111C, strain swi4, stronger effect = lower value 0.995 | locus YER155C, strain BEM2 (second series), stronger effect = lower value 0.875 | locus YER155C, strain BEM2, stronger effect = lower value 0.992 | locus YER167W, strain BCK2, stronger effect = lower value 0.977 | locus YFR010W, strain ubp6, stronger effect = lower value 1.1 | locus YGL078C, strain dbp3, stronger effect = lower value 1.02 | locus YGL086W, strain mad1, stronger effect = lower value 0.978 | locus YGL167C, strain pmr1, stronger effect = lower value 0.98 | locus YGL173C, strain kem1, stronger effect = lower value 0.994 | locus YGL227W, strain vid30, stronger effect = lower value 0.991 | locus YGL240W, strain doc1, stronger effect = lower value 0.959 | locus YGL248W, strain PDE1, stronger effect = lower value 1.02 | locus YGL253W, strain hxk2, stronger effect = lower value 0.998 | locus YGR078C, strain PAC10, stronger effect = lower value 0.981 | locus YGR135W, strain pre9, stronger effect = lower value 1.08 | locus YGR229C, strain SMI1, stronger effect = lower value 0.969 | locus YGR252W, strain gcn5, stronger effect = lower value 1.06 | locus YHR013C, strain ard1, stronger effect = lower value 1.08 | locus YHR027C, strain rpn1, stronger effect = lower value 1.01 | locus YHR030C, strain SLT2, stronger effect = lower value 1 and 0.93 | locus YHR079C, strain IRE1 (second series), stronger effect = lower value 0.987 | locus YHR079C, strain IRE1, stronger effect = lower value 0.918 | locus YHR094C, strain hxt1, stronger effect = lower value 0.983 | locus YHR129C, strain ARP1, stronger effect = lower value 0.993 | locus YHR142W, strain chs7, stronger effect = lower value 0.916 | locus YHR200W, strain rpn10, stronger effect = lower value 1 | locus YIL066C, strain RNR3, stronger effect = lower value 0.968 | locus YIL073C, strain SPO22, stronger effect = lower value 1.04 | locus YIL125W, strain kgd1, stronger effect = lower value 0.961 | locus YIR030C, strain dcg1, stronger effect = lower value 0.981 | locus YJL092W, strain hpr5, stronger effect = lower value 0.996 | locus YJL095W, strain BCK1 (second series), stronger effect = lower value 0.995 | locus YJL095W, strain BCK1, stronger effect = lower value 1.05 and 0.947 | locus YJL115W, strain asf1, stronger effect = lower value 1 | locus YJL129C, strain trk1, stronger effect = lower value 1.01 | locus YJL134W, strain LCB3, stronger effect = lower value 0.979 | locus YJL154C, strain vps35, stronger effect = lower value 0.998 | locus YJL164C, strain tpk1, stronger effect = lower value 0.942 | locus YJL166W, strain qcr8, stronger effect = lower value 0.979 | locus YJL168C, strain set2, stronger effect = lower value 0.992
active: locus YDR137W, strain rgp1, stronger effect = lower value 0.771 | locus YDR392W, strain spt3, stronger effect = lower value 0.59
